Assay results: PubChem BioAssay AID1159580 (chemical genetic matrix, 2015)
The campaign covered roughly 5,500 compounds. About 2,000 (36%) were called active. Inconclusive results (about 18%) are left out. Rule as the data show it: active = normalized growth mostly below about 0.91 (no sharp cut-off); inconclusive = no clear call, values can overlap the other calls; inactive = mostly above about 0.92. This is one part of the list.

Test: chemical genetic growth profiling, strain panel (AID 1159580);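 also: tested at 20 µM; growth read once vehicle control cultures reached saturation at 30 °C; 1 = growth at the plate median or of vehicle wells; lower values mean less growth of the strain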
Conditions: S. cerevisiae deletion strains, growth OD
[1] = locus YAL040C, strain CLN3, active compounds read low
[2] = locus YCL061C, strain MRC1 (second series), active compounds read low
[3] = locus YDR150W, strain NUM1, active compounds read low
[4] = locus YDR363W, strain ESC2, active compounds read low
[5] = locus YER002W, strain NOP16, active compounds read low
[6] = locus YJR075W, strain HOC1, active compounds read low
[7] = locus YMR263W, strain SAP30, active compounds read low
[8] = locus YMR307W, strain GAS1, active compounds read low
[9] = locus YNL175C, strain NOP13, active compounds read low
[10] = locus YNL197C, strain WHI3, active compounds read low
[11] = locus YNL224C, strain SQS1, active compounds read low
[12] = locus YOR083W, strain WHI5 (second series), active compounds read low
[13] = locus YGR078C, strain PAC10, active compounds read low
[14] = locus YNL153C, strain GIM3, active compounds read low
[15] = locus YPL241C, strain CIN2, active compounds read low

Measured: normalized growth

CC[C@@H]1C=C/C=C/C[C@H](C)[C@@H](O)[C@](C)(O)C(=O)[C@H](C)[C@@H](O)[C@H](C)C(=O)[C@H](C)[C@@H](O)[C@H](C)/C=C/C(=O)O[C@H]2[C@@H](C)[C@@H](CC1)O[C@@]1(CC[C@@H](C)[C@@H](CC(C)O)O1)[C@@H]2C (stereo not given in full)
active: [8] 0.911
inactive: [1] 0.989 | [2] 1.01 | [3] 1 | [4] 0.961 | [5] 0.945 | [6] 0.973 | [7] 1.02 | locus YNL128W, strain TEP1, active compounds read low 0.96 | [9] 0.969 | [10] 0.99 | [11] 0.993 | [12] 0.971 | locus YPL055C, strain LGE1, active compounds read low 0.936

CC[C@@H]1C=C/C=C/C[C@H](C)[C@@H](O)[C@](C)(O)C(=O)[C@H](C)[C@@H](O)[C@H](C)C(=O)[C@H](C)[C@@H](O)[C@H](C)/C=C/C(=O)O[C@H]2[C@@H](C)[C@@H](CC1)O[C@@]1(CC[C@@H](C)[C@@H](C[C@H](C)O)O1)[C@@H]2C
active: locus YLR262C, strain YPT6 (second series), active compounds read low 0.852 | locus YMR205C, strain PFK2, active compounds read low 0.815 | locus YPL106C, strain sse1, active compounds read low 0.807
inactive: locus YAL021C, strain ccr4, active compounds read low 0.977 | locus YAL026C, strain drs2, active compounds read low 1.01 | locus YAL030W, strain snc1, active compounds read low 1 | locus YBL061C, strain skt5, active compounds read low 1 | locus YBR009C, strain hhf1, active compounds read low 0.985 | locus YBR023C, strain chs3, active compounds read low 1 | locus YBR171W, strain sec66, active compounds read low 1.01 | locus YBR231C, strain swc5, active compounds read low 1 | locus YBR279W, strain paf1, active compounds read low 0.982 | locus YCL011C, strain gbp2, active compounds read low 1.02 | locus YCL016C, strain dcc1, active compounds read low 1.02 | locus YCL061C, strain MRC1, active compounds read low 1.01 | locus YCL069W, strain vba3, active compounds read low 1.01 | locus YCR088W, strain abp1, active compounds read low 1.02 | locus YDL005C, strain med2, active compounds read low 1 | locus YDL040C, strain nat1, active compounds read low 1.01 | locus YDR001C, strain nth1, active compounds read low 1.01 | locus YDR069C, strain doa4, active compounds read low 0.997 | locus YDR137W, strain rgp1, active compounds read low 0.899 | locus YDR159W, strain sac3, active compounds read low 0.953 | locus YDR195W, strain ref2 0.999 | locus YDR297W, strain sur2, active compounds read low 1.01 | locus YDR334W, strain swr1, active compounds read low 1.02 | locus YDR335W, strain msn5, active compounds read low 1.01 | locus YDR392W, strain spt3, active compounds read low 0.958 | locus YEL003W, strain gim4, active compounds read low 1.01 | locus YEL037C, strain rad23, active compounds read low 1.02 | locus YEL061C, strain CIN8 (second series), active compounds read low 1.01 | locus YER015W, strain faa2, active compounds read low 0.997 | locus YER016W, strain bim1, active compounds read low 1.01 | locus YER111C, strain swi4, active compounds read low 1.01 | locus YER155C, strain BEM2 (second series), active compounds read low 1.03 | locus YFR010W, strain ubp6, active compounds read low 1 | locus YGL167C, strain pmr1, active compounds read low 1.01 | locus YGL173C, strain kem1, active compounds read low 0.996 | locus YGL227W, strain vid30, active compounds read low 1.01 | locus YGL240W, strain doc1, active compounds read low 1.01 | locus YGL253W, strain hxk2, active compounds read low 0.927 | locus YHR013C, strain ard1, active compounds read low 0.967 | locus YHR027C, strain rpn1, active compounds read low 1 | locus YHR142W, strain chs7, active compounds read low 1.03 | locus YJL092W, strain hpr5, active compounds read low 1.01 | locus YJL095W, strain BCK1 (second series), active compounds read low 1.02 | locus YJL115W, strain asf1, active compounds read low 1.01 | locus YJL129C, strain trk1, active compounds read low 0.967 | locus YJL154C, strain vps35, active compounds read low 1.01 | locus YJL164C, strain tpk1, active compounds read low 0.987 | locus YJL166W, strain qcr8, active compounds read low 1.01 | locus YJL187C, strain SWE1, active compounds read low 1.01 | locus YKL160W, strain elf1, active compounds read low 0.997 | locus YKR026C, strain gcn3, active compounds read low 0.99 | locus YKR091W, strain srl3, active compounds read low 1.01 | locus YLL001W, strain dnm1, active compounds read low 0.984 | locus YLL026W, active compounds read low 1.01 | locus YLL041C, strain sdh2, active compounds read low 1.01 | locus YLR027C, strain aat2, active compounds read low 0.995 | locus YLR221C, strain rsa3, active compounds read low 1.02 | locus YLR258W, strain gsy2, active compounds read low 0.997 | locus YLR320W, strain mms22, active compounds read low 0.984 | locus YLR342W, strain FKS1, active compounds read low 1 | locus YLR357W, strain rsc2, active compounds read low 1.03 | locus YLR370C, strain arc18, active compounds read low 0.994 | locus YLR384C, strain iki3, active compounds read low 0.999 | locus YML120C, strain ndi1, active compounds read low 0.995 | locus YMR058W, strain fet3, active compounds read low 1.02 | locus YMR125W, strain sto1, active compounds read low 1.04 | locus YMR129W, active compounds read low 0.999 | locus YMR231W, strain pep5, active compounds read low 1 | locus YNL071W, strain lat1, active compounds read low 1.01 | locus YNL209W, strain ssb2, active compounds read low 0.997 | locus YNL248C, strain rpa49, active compounds read low 1.01 | locus YNL322C, strain KRE1 (second series), active compounds read low 1.02 | locus YNR049C, strain mso1, active compounds read low 1.02 | locus YOR001W, strain rrp6, active compounds read low 0.999 | locus YOR070C, strain gyp1, active compounds read low 1 | locus YOR080W, strain dia2, active compounds read low 1.01 | locus YOR083W, strain WHI5, active compounds read low 1 | locus YOR106W, strain vam3, active compounds read low 0.99 | locus YOR265W, strain rbl2, active compounds read low 1 | locus YOR270C, strain vph1, active compounds read low 0.914 | locus YOR290C, strain snf2, active compounds read low 0.966 | locus YPL051W, strain arl3, active compounds read low 1.01 | locus YPL078C, strain atp4, active compounds read low 1.02 | locus YPL240C, strain hsp82, active compounds read low 0.989

C[N+](C)(C)CCC(=O)c1cccc2ccccc12
inactive: [2] 0.951 | [3] 0.972 | [4] 0.962 | [13] 0.989 | [7] 0.99 | [10] 0.93 | [15] 1
active: [1] 0.095 | [6] 0.813 | [8] 0.775 | [14] 0.104 | [9] 0.0891 | [11] 0.0743 | [12] 0.231

COc1cccc(C2CCN(C(=O)c3cccc4ccccc34)CC2)c1
inactive: locus YAR019C, strain CDC15, active compounds read low 0.996 | locus YBL105C, strain PKC1, active compounds read low 0.988 | locus YBR135W, strain CKS1, active compounds read low 0.982 | locus YBR136W, strain MEC1, active compounds read low 0.981 | locus YBR160W, strain CDC28, active compounds read low 0.991 | locus YDL017W, strain CDC7, active compounds read low 0.99 | locus YDL028C, strain MPS1, active compounds read low 0.993 | locus YDL101C, strain DUN1, active compounds read low 0.982 | locus YDL108W, strain KIN28, active compounds read low 0.987 | locus YDL132W, strain cdc53, active compounds read low 0.993 | locus YDL214C, strain PRR2, active compounds read low 0.866 | locus YDR052C, strain DBF4, active compounds read low 0.99 | locus YDR054C, strain cdc34, active compounds read low 0.988 | locus YDR226W, strain ADK1, active compounds read low 0.988 | locus YDR477W, strain SNF1, active compounds read low 0.923 | locus YER123W, strain YCK3, active compounds read low 0.828 | locus YER133W, strain GLC7, active compounds read low 0.899 | locus YFL009W, strain cdc4, active compounds read low 0.992 | locus YFL029C, strain CAK1, active compounds read low 0.99 | locus YFR003C, strain YPI1, active compounds read low 0.987 | locus YFR019W, strain FAB1, active compounds read low 0.89 | locus YFR028C, strain CDC14, active compounds read low 0.99 | locus YGR040W, strain KSS1, active compounds read low 0.904 | locus YGR052W, strain FMP48, active compounds read low 0.958 | locus YGR092W, strain DBF2, active compounds read low 0.903 | locus YHR030C, strain SLT2, active compounds read low 1 | locus YHR079C, strain IRE1, active compounds read low 0.967 | locus YHR082C, strain KSP1, active compounds read low 0.946 | locus YHR205W, strain SCH9, active compounds read low 0.907 | locus YIL147C, strain SLN1, active compounds read low 0.987 | locus YJL095W, strain BCK1, active compounds read low 0.973 | locus YJL128C, strain PBS2, active compounds read low 0.935 | locus YJL157C, strain FAR1, active compounds read low 0.886 | locus YJR016C, strain ILV3, active compounds read low 0.99 | locus YJR066W, strain TOR1 (second series), active compounds read low 0.882 | locus YJR066W, strain TOR1, active compounds read low 0.948 | locus YKL048C, strain ELM1, active compounds read low 0.919 | locus YKL067W, strain YNK1, active compounds read low 0.907 | locus YKL101W, strain HSL1, active compounds read low 0.882 | locus YKL193C, strain SDS22, active compounds read low 0.991 | locus YKL203C, strain TOR2, active compounds read low 0.978 | locus YLR113W, strain HOG1, active compounds read low 0.91 | locus YLR133W, strain CKI1, active compounds read low 0.94 | locus YLR403W, strain SFP1, active compounds read low 0.922 | locus YML070W, strain DAK1, active compounds read low 0.859 | locus YMR001C, strain CDC5, active compounds read low 0.987 | locus YMR205C, strain PFK2 (second series), active compounds read low 0.914 | locus YMR277W, strain FCP1, active compounds read low 0.995 | locus YNL006W, strain LST8, active compounds read low 0.987 | locus YNL020C, strain ARK1, active compounds read low 0.9 | locus YNL161W, strain CBK1, active compounds read low 0.992 | locus YNL183C, strain NPR1, active compounds read low 0.963 | locus YNL207W, strain RIO2, active compounds read low 0.997 | locus YNL222W, strain SSU72, active compounds read low 0.994 | locus YNL307C, strain MCK1 (second series), active compounds read low 0.903 | locus YOL078W, strain AVO1, active compounds read low 0.997 | locus YOL136C, strain PFK27, active compounds read low 0.898 | locus YOR061W, strain CKA2, active compounds read low 0.877 | locus YOR119C, strain RIO1, active compounds read low 0.954 | locus YOR231W, strain MKK1, active compounds read low 0.935 | locus YOR329C, strain SCD5, active compounds read low 0.991 | locus YPL031C, strain PHO85, active compounds read low 0.913 | locus YPL153C, strain RAD53, active compounds read low 0.899 | locus YPL204W, strain HRR25, active compounds read low 0.923 | locus YPL209C, strain IPL1, active compounds read low 0.992 | locus YPL256C, strain CLN2, active compounds read low 0.942 | locus YPR025C, strain CCL1, active compounds read low 0.995 | locus YPR106W, strain ISR1, active compounds read low 0.979 | locus YPR111W, strain DBF20, active compounds read low 0.975 | strain NNK1, active compounds read low 0.976 | strain TSCII, active compounds read low 0.993

COC(=O)C1C(O)CCC2CN3CCc4c([nH]c5ccccc45)C3CC21 (stereo not given)
inactive: [1] 0.997 | [2] 1.01 | [4] 1 | [5] 1.01 | [13] 1.01 | locus YGR229C, strain SMI1, active compounds read low 1.04 | [8] 1.01 | [14] 0.981 | [9] 1.02 | [10] 0.995 | [11] 1 | locus YNL322C, strain KRE1, active compounds read low 1.03 | [12] 1 | [15] 1.01
